From PubChem BioAssay (NCI)
About 83,000 compounds went through this panel and 20% of them were active in at least one assay; those are over-represented in the sample as a whole.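 Each cell line was grown in a 96-well plate and treated with one concentration of compound for 48 hours. Values below 10 were considered active.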 A number with no mark means an inactive call. Calls of active or inactive are those of the source.

test system: HL-60(TB) leukemia; assay: NCI-60 one-dose screen, 48 h (100 = growth as untreated, 0 = no growth, -100 = all killed); conditions: 10 µM unless noted

Row | Structure (SMILES) | growth
1 | CC1CN(Cc2ccccc2)C(=O)NC1=O (stereo not given) | 88.7%
2 | CN1CCN(C(=O)[C@@]2(C)CC[C@]3(C)CC[C@]4(C)C(=CC[C@@H]5[C@@]6(C)CC[C@H](OC(=O)c7cccnc7)C(C)(C)[C@@H]6CC[C@]54C)[C@@H]3C2)CC1 | -49.1% (active)
3 | Clc1ncnc2scc(C3COc4ccccc4O3)c12 (stereo not given) | 102%
4 | c1ccc(OCc2nnc(-c3ccc(Oc4ccccc4)cc3)o2)cc1 | 99.6%
5 | O=C(CN1CCN(c2cc3c(cc2F)c(=O)c(C(=O)N/N=C/c2ccccc2)cn3C2CC2)CC1)N/N=C\c1ccccc1 | 51.1%
6 | CC(C)OC(=O)Nc1ccc(-c2nc(-c3cccc(OCCN4CCOCC4)c3)c(-c3ccnc(Br)c3)[nH]2)cc1 | -47.7% (active)
7 | Fc1ccc(COc2ccc(Nc3ncnc4sc5c(c34)CCCC5)cc2)cc1 | 87.4%
8 | COc1ccc(C2CC(c3cccc(Nc4ccncc4)c3)=NN2c2cc(Cl)cc(Cl)c2)cc1 (stereo not given) | 4.35% (active)
9 | CCN(C(=O)CN1CCN(c2cc3c(cc2F)c(=O)c(C(=O)O)cn3C2CC2)CC1)c1nc(-c2ccc(OC)cc2)cs1 | 30.1%
10 | N#CN1CC[C@H](C(=O)Nc2ncc(-c3ccncc3)s2)C1 | -28.5% (active)
11 | CC1(C)CC[C@]2(CO)CC[C@]3(C)C(=CC[C@@H]4[C@@]5(C)CCNCC(C)(C)[C@@H]5CC[C@]43C)[C@@H]2C1 | 23.5%
12 | CC1(C)CC2=C3C=C[C@@H]4[C@@]5(C)CC[C@H](O)C(C)(C)[C@@H]5CC[C@@]4(C)[C@]3(C)CC[C@@]2(C(=O)O)CC1=O | 39%
13 | O=C(O)/C=C/C(=O)NCc1ccccc1 | 105%
14 | O=C1CCC(=O)N1C1CCCCC1 | 92.5%
15 | CCCCCCNC(=O)Oc1ccc(/C(=C(\C)c2ccccc2)c2ccc(OCCN3CCCCC3)cc2)cc1 | 31.1%
16 | O=c1c2cc(C(F)(F)F)ccc2sc2c(NCCCNCCO)nc3ccccc3c12 | -19% (active)
17 | Cc1nc(Nc2cccnc2)sc1C(=O)/C=C/c1ccc(Cl)cc1 | -4.8% (active)
18 | CC(=O)[C@H]1CC[C@]2(C)[C@@H]1CC[C@@H]1[C@@]3(C)CC(CCC#N)(CCC#N)C(=O)C(C)(C)[C@@H]3CC[C@]12C | 103%
19 | COc1cc(-c2nc(N3CCN(C)CC3)c3ccccc3n2)cc(OC)c1OC | 67%
20 | COc1ccc2nc3nc4ccc[nH]c4cc3c2c1 | 85.6%

Row | Structure (SMILES) | growth
21 | CCCCCCCCC(=O)Nc1ccc(O)cc1 | 61.5%
22 | COC1=C(C)C(=O)N2[C@@H]1[C@H](c1ccccc1)OC21C=CC(=O)C=C1 | -11.2% (active)
23 | NC(N)=Nc1cc2ccccc2c2ccccc12 | 46.4%
24 | Fc1ccc(Oc2ccc(Nc3ncnc4onc(-c5ccccc5)c34)cc2)cc1 | 86.9%
25 | O=C1Nc2cc(-c3ccc(NS(=O)(=O)c4ccccc4)cc3)ccc2/C1=C/c1ccc[nH]1 | 95.7%
26 | COC(=O)c1cc(=O)nc(N/N=C/c2ccc(C)cc2)s1 | 105%
27 | CCOC(=O)c1csc(NC(=O)COc2ccc(/C=C3\Oc4ccccc4C3=O)cc2)n1 | 7.24% (active)
28 | COc1cc(/C=C2\C(=O)N(c3c(Cl)cccc3Cl)c3ccccc32)cc(OC)c1OCCCCCCn1c2ccccc2c(=O)c2ccccc21 | 106%
29 | Cc1ccc2nc3c(nc2c1)-c1cccc2cccc-3c12 | 93.5%
30 | CCN1C(=O)N(CC)C2C1NN=c1s/c(=C\c3ccccc3Br)c(=O)n12 (stereo not given) | -40.7% (active)
31 | CN(Cc1cnc2nc(N)nc(N)c2n1)c1ccc(C(=O)NC(CCC(=O)O)C(=O)O)cc1Br (stereo not given) | 45.2%
32 | CC/C=C\C/C=C\C[C@H]1C/C=C2/C(=O)C=C[C@@H]2C/C=C\CCC(=O)O1 | 1.1% (active)
33 | COC(=O)C1=C(C(=O)OC)C23C=C(C)C1C2=C(C)C1(CC1)[C@@](C)(O)C3=O (stereo not given in full) | 25.6%
34 | Cc1nn(-c2ccccc2)c(N2CCCCC2)c1/C=N/NC(=O)Cn1c(=O)sc2ccccc21 | 69.9%
35 | COc1ccc(C(=O)c2cc3c(N)c(C(=O)Nc4cccc(Cl)c4)sc3nc2C)cc1 | -45.3% (active)
36 | CCCCCCCCNC(=O)C(C)C | 99.7%
37 | COc1ccc(OC)c(/C=C/C(=O)c2c(C)nc3ccccc3c2/C=C/c2ccccc2)c1 | 47%
38 | O=C(CNCCN1CCOCC1)N1c2cccc3cccc(c23)N(C(=O)CNCCN2CCOCC2)C1c1cn(-c2ccccc2)nc1-c1cccc([N+](=O)[O-])c1 | 67.6%
39 | O=C(CCl)NNc1nccc(Nc2ccc(S(=O)(=O)Nc3ccncc3)cc2)n1 | 36.5%
40 | CC(C)c1ccc2occ(C=C3C(=O)NC(=O)NC3=O)c(=O)c2c1 | 74.8%
